Experimental data taken from the supplement of paper PMC6555819.

Each sequence was assayed on RARb homodimer (NR concentration 270 nM) (assay: PBM binding z-score (relative to random genomic background probes); higher = stronger binding; sequences stand for … in GC…GCGATTGACAGCGTAGAATGAAGG).
Outline: (§1)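 Custom Agilent 4×180K protein-binding microarrays carried double-stranded probes. Their 34-nt variable regions held direct-repeat seeds, single-nucleotide variants, half-site ablations and random human genomic background sequences. Arrays were incubated 1 h with ligand-free nuclear receptor dimers in PBS pH 7.4, 2% milk, 0.02% Triton X-100, 1 mM DTT, 0.2 mg/mL BSA and 0.4 mg/ml salmon testes DNA. Antibodies against each partner (one per run) detected binding, and scanned fluorescence was regression-normalized. Binding z-scores use random background probes as reference.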

Going from CCTCGGAGGACAGAACGTCAGAGCTGTCCGCTTT to AGAACGAGGGCACGCTGAGTTGATAGCAGAGTAG, the PBM binding z-score rises from -0.587 to 1.21.

First: TCATATAGGTAAACAGGGGAAAGTCCGTAAGTTA
Second: GGAACGAGGGCAAGTTGTTAGCAGAGTTTGATGG
The PBM binding z-score of the first is lower: 0.507 for the first, 1.42 for the second.

First: ATATGTAGGTTAGCTGGGGTCATTCAGACTAGGC
Second: ACTCGGAGGAGAAAGGTCAGAGCTACGCCAGTGA
The PBM binding z-score of the first is lower: 3.87 for the first, 4.21 for the second.

Compared with TGATTGAGGTTATAAGATCAGGGAACGTTGCAAA, CGAACCAGGTCATCCAGGACAGTGAATACATTGA is higher in PBM binding z-score: 0.293 for the first, 3.03 for the second.

First: CGAACTAGGTCAGAACAGGAGAGTGAAGGATGAT
Second: CCTCGGATGACAACAGGAGGTCAGAGCTGCCAGA
The PBM binding z-score of the first is lower: 1.69 for the first, 3 for the second.

First: CCGACTGGGGCAAGGTTAACATAACGCACAGCCA
Second: CTCGAAAGGTCTGTTGAGGTGAGTATACGGATAA
The PBM binding z-score of the first is higher: 1.47 for the first, 0.88 for the second.

Going from TAGCGTAGGTCAGATCGGGCCAGTATACGCTATA to CCTAGTTGGTCAGGGTCACACACGCTATAGGTAC, the PBM binding z-score rises from 1.87 to 3.88.

Compared with ACTAGTTGGTCATCTGAGGTCACACACAATTCGG, TCTTGTAGATCAAAGGGTAAGAAAGCCGAAGCCT is lower in PBM binding z-score: 4.29 for the first, -0.068 for the second.

Going from ATCGAAAGTTCGAAGGTGAGTATACCCACCCGAA to GCTATTAGTTGAAAGGGCAAGCGAATGATTCTCG, the PBM binding z-score rises from 0.995 to 1.71.

Compared with TAGACTAGGTCATTGGGCCAGTATAGTACGCATC, ATCGAAAGGTCGAGCTGAGTATAGAGAAAGGGAA is lower in PBM binding z-score: 2.75 for the first, 1.8 for the second.

Compared with CCTACTGGGCCAAAGGTCATGGATTCCAATGCTC, CAAACTAGGTCAAGGTCAAACTCGGTTTGTGCCA is higher in PBM binding z-score: 4.97 for the first, 5.07 for the second.

Going from AGTCAAAGTTCGTCTAGGTAACGTAAGATATGCT to CCTTACGGGTCACGAGTTTATAGCACGACGAGCG, the PBM binding z-score rises from 1.35 to 3.38.

Compared with GCTATTAGTGGAAAGGGCAACCGAATGATTCTCG, CCAGACAGGTGAAAGGTAACTCGGTCTGGTACGC is lower in PBM binding z-score: 1.77 for the first, 0.705 for the second.

First: AGAACGAGGGCACGCTGAGTTGATAGCCGAGTAG
Second: GCTAGCAGGCCATTTGGGTCACTCGATGACGGGC
The PBM binding z-score of the first is lower: 1.22 for the first, 1.9 for the second.

First: CTCGAAAGGTCGTGCTCAAGTGAGTATACCAAAC
Second: CCTCGGAGGACATAAGGTCAGAGCTGTCCGCTTT
The PBM binding z-score of the first is lower: 2.33 for the first, 3.89 for the second.

First: GCTATTAGTTGAAAGGGGAACCGAATGATTCTCG
Second: ATCCAAAGGTCGAAGGTGAGTATACCCACCCGAA
The PBM binding z-score of the first is lower: -0.167 for the first, 2.66 for the second.

First: ACTAGTTTGTCAGCTGAGGTCACACACAATTCGG
Second: TCGAGTAGGTTAGTCGGGGCCTTCAGCCAACATA
The PBM binding z-score of the first is higher: 3.94 for the first, -0.149 for the second.

First: GCGACTGGGCCATCAGCAGGTTACCATAACTTAA
Second: ACTAGTTGGTCAGCTGAGGTCATACACAATTCGG
The PBM binding z-score of the first is lower: 0.461 for the first, 3.89 for the second.

Compared with CAGACTGGGGCATAAGGTTACCATAAGCCAGCCC, TCCTATAGGTAAAGGTGAAAGTCGAACGATATGA is lower in PBM binding z-score: 1.78 for the first, 1.42 for the second.

Going from GATACAGGGTCAGCTAGAGTCCAGAGTATGGAAA to ACACGGAGGACAAAGGTCAGAGCTACGCCAGTGA, the PBM binding z-score rises from 3.02 to 4.59.

Each sequence was assayed on RARg:RXRa (NR concentration 270 nM, RXRa partner concentration 90 nM) in the same assay as above.
Outline: as §1

Compared with CCTCGGAGGACAGAACGTCAGAGCTGTCCGCTTT, AGAACGAGGGCACGCTGAGTTGATAGCAGAGTAG is higher in PBM binding z-score: -0.462 for the first, 2.08 for the second.

Compared with TCATATAGGTAAACAGGGGAAAGTCCGTAAGTTA, GGAACGAGGGCAAGTTGTTAGCAGAGTTTGATGG is higher in PBM binding z-score: 0.245 for the first, 1.49 for the second.

Compared with ATATGTAGGTTAGCTGGGGTCATTCAGACTAGGC, ACTCGGAGGAGAAAGGTCAGAGCTACGCCAGTGA is higher in PBM binding z-score: 4.18 for the first, 4.22 for the second.

First: TGATTGAGGTTATAAGATCAGGGAACGTTGCAAA
Second: CGAACCAGGTCATCCAGGACAGTGAATACATTGA
The PBM binding z-score of the first is lower: 1.55 for the first, 4.28 for the second.

First: CGAACTAGGTCAGAACAGGAGAGTGAAGGATGAT
Second: CCTCGGATGACAACAGGAGGTCAGAGCTGCCAGA
The PBM binding z-score of the first is higher: 2.51 for the first, 2.24 for the second.

Going from CCGACTGGGGCAAGGTTAACATAACGCACAGCCA to CTCGAAAGGTCTGTTGAGGTGAGTATACGGATAA, the PBM binding z-score falls from 1.3 to 0.827.

Compared with TAGCGTAGGTCAGATCGGGCCAGTATACGCTATA, CCTAGTTGGTCAGGGTCACACACGCTATAGGTAC is higher in PBM binding z-score: 2.85 for the first, 4.11 for the second.

First: ACTAGTTGGTCATCTGAGGTCACACACAATTCGG
Second: TCTTGTAGATCAAAGGGTAAGAAAGCCGAAGCCT
The PBM binding z-score of the first is higher: 4.22 for the first, 0.11 for the second.

Going from ATCGAAAGTTCGAAGGTGAGTATACCCACCCGAA to GCTATTAGTTGAAAGGGCAAGCGAATGATTCTCG, the PBM binding z-score falls from 1.82 to 1.06.

First: TAGACTAGGTCATTGGGCCAGTATAGTACGCATC
Second: ATCGAAAGGTCGAGCTGAGTATAGAGAAAGGGAA
The PBM binding z-score of the first is lower: 3.47 for the first, 4.17 for the second.

Going from CCTACTGGGCCAAAGGTCATGGATTCCAATGCTC to CAAACTAGGTCAAGGTCAAACTCGGTTTGTGCCA, the PBM binding z-score falls from 6.18 to 6.04.

Compared with AGTCAAAGTTCGTCTAGGTAACGTAAGATATGCT, CCTTACGGGTCACGAGTTTATAGCACGACGAGCG is higher in PBM binding z-score: 1.99 for the first, 5.62 for the second.

Going from GCTATTAGTGGAAAGGGCAACCGAATGATTCTCG to CCAGACAGGTGAAAGGTAACTCGGTCTGGTACGC, the PBM binding z-score rises from 1.05 to 1.23.

Compared with AGAACGAGGGCACGCTGAGTTGATAGCCGAGTAG, GCTAGCAGGCCATTTGGGTCACTCGATGACGGGC is lower in PBM binding z-score: 1.94 for the first, 0.925 for the second.

Going from CTCGAAAGGTCGTGCTCAAGTGAGTATACCAAAC to CCTCGGAGGACATAAGGTCAGAGCTGTCCGCTTT, the PBM binding z-score falls from 4.27 to 3.93.

Compared with GCTATTAGTTGAAAGGGGAACCGAATGATTCTCG, ATCCAAAGGTCGAAGGTGAGTATACCCACCCGAA is higher in PBM binding z-score: 0.105 for the first, 4.58 for the second.

Going from ACTAGTTTGTCAGCTGAGGTCACACACAATTCGG to TCGAGTAGGTTAGTCGGGGCCTTCAGCCAACATA, the PBM binding z-score falls from 3.85 to -0.47.

Compared with GCGACTGGGCCATCAGCAGGTTACCATAACTTAA, ACTAGTTGGTCAGCTGAGGTCATACACAATTCGG is higher in PBM binding z-score: -0.0254 for the first, 3.68 for the second.

First: CAGACTGGGGCATAAGGTTACCATAAGCCAGCCC
Second: TCCTATAGGTAAAGGTGAAAGTCGAACGATATGA
The PBM binding z-score of the first is higher: 1.9 for the first, 1.47 for the second.

Going from GATACAGGGTCAGCTAGAGTCCAGAGTATGGAAA to ACACGGAGGACAAAGGTCAGAGCTACGCCAGTGA, the PBM binding z-score rises from 5.59 to 6.1.
